Reference: the antibiotic and cytotoxicity screens of Wong et al. (2023)
Hit rate of the full screen: of about 39,000 compounds, about 500 (1.3%) were called active. The full list was thinned out, with actives kept by preference.

Tested on: S. aureus RN4220
Experiment: growth inhibition call (relative growth <= 0.2)
Conditions: 50 µM

Structure (SMILES)	growth inhibition call
O=C(Nc1ccccc1)c1ccccc1	inactive
C1CCC(C(CC2CCCCN2)C2CCCCC2)CC1.O=C(O)C=CC(=O)O (configuration not stated)	active
Cc1nn(C)c2c1[C@@H](c1ccc(C(F)(F)F)cc1)C(C#N)C(=N)O2 (some centres not stated)	inactive
O=C(C[C@H]1CC[C@@H]2[C@H](COC[C@H](O)CN2C(=O)Nc2cc(Cl)cc(Cl)c2)O1)N1CCOCC1	inactive
C[C@H]1CN([C@@H](C)CO)C(=O)c2cc(NC(=O)Nc3ccc(C(F)(F)F)cc3)ccc2O[C@H]1CN(C)Cc1ccc2c(c1)OCO2	active
O=C(C[C@H]1CC[C@@H]2[C@H](COC[C@@H](O)CN2C(=O)Nc2ccc(C(F)(F)F)cc2)O1)NCCc1ccncc1	active
C[C@H]1CNC(=O)O1	inactive
O=C(C[C@H]1CC[C@H]2[C@@H](COC[C@H](O)CN2C(=O)Nc2cccc(Cl)c2)O1)NCCCN1CCOCC1	inactive
CS(=O)(=O)N1CCn2cc(Cn3cncn3)nc2C1	inactive
O=C(C[C@@H]1C=C[C@@H](NC(=O)CN2CCOCC2)[C@@H](CO)O1)NCCc1ccncc1	inactive
C[C@@H]1CN([C@@H](C)CO)C(=O)c2cc(NC(=O)C3CCCCC3)ccc2O[C@@H](C)CCCCO[C@H]1CN(C)Cc1ccc(C(F)(F)F)cc1	inactive
O=C(C[C@H]1CC[C@H]2[C@@H](COC[C@@H](O)CN2C(=O)c2ccncc2)O1)NC1CCC1	inactive
O=C(O)c1ccc(S(=O)(=O)N(Cc2ccc(OC(F)(F)F)cc2)c2ncc(C(F)(F)F)cc2Cl)cc1	active
N=C(N=C(N)N)NCCc1ccccc1	inactive
Cc1noc(C)c1S(=O)(=O)Nc1ccc2c(c1)CC(=O)N([C@@H](C)CO)C[C@H](C)[C@@H](CN(C)Cc1ccncc1)O2	inactive
Cc1ccc(S(=O)(=O)Nc2ccc3c(c2)CC(=O)N([C@@H](C)CO)C[C@@H](C)[C@@H](CN(C)CC2CC2)O3)cc1	inactive
C[C@H](CO)N1C[C@H](C)[C@H](CN(C)S(=O)(=O)c2ccc(Cl)cc2)Oc2ccc(N(C)C)cc2CC1=O	inactive
O=C(C[C@H]1CC[C@H]2[C@@H](COC[C@@H](O)CN2C(=O)Nc2cccc(Cl)c2)O1)NCCCN1CCOCC1	inactive
O=C(Nc1ccc([N+](=O)[O-])cc1Cl)c1cc(Cl)ccc1O	inactive
O=C(CO)N1C[C@H]2C[C@@H]1C[C@@H]2Oc1cccnc1	inactive
Cc1noc(C)c1NC(=O)N(C)C[C@@H]1Oc2ccc(NS(=O)(=O)c3cn(C)cn3)cc2CC(=O)N([C@H](C)CO)C[C@H]1C	inactive
C[C@H](CO)N1C[C@H](C)[C@@H](CN(C)Cc2ccc(Cl)c(Cl)c2)Oc2ccc(NC(=O)Nc3cccc4ccccc34)cc2C1=O	inactive
C=CC[C@@H](CC(=O)N(CCO)Cc1ccccc1)C(=O)NCCOC(=O)[C@@H](CC=C)CC(=O)OC(C)(C)C	inactive
COc1ccc(CCN2C(=O)[C@@]3(Cc4ccccc42)c2ccccc2C(=O)N(C2CCCCC2)[C@H]3c2ccc(CO)cc2)cc1	inactive
COCCn1c(=NN)[nH]c2ccsc2c1=O	inactive
C[C@H]1CN([C@@H](C)CO)S(=O)(=O)c2ccc(C#Cc3ccccc3)cc2O[C@H]1CN(C)C(=O)c1ccccn1	inactive

Structure (SMILES)	growth inhibition call
C[C@@H]1CCCCO[C@@H](CN(C)Cc2ccc(C(=O)O)cc2)[C@H](C)CN([C@H](C)CO)C(=O)c2cc(NC(=O)Nc3ccc(F)cc3)ccc2O1	inactive
Cc1noc(C)c1NC(=O)Nc1ccc2c(c1)C(=O)N([C@H](C)CO)C[C@@H](C)[C@H](CN(C)S(=O)(=O)c1ccccc1)OCCCC[C@H](C)O2	inactive
C[C@H]1CN([C@@H](C)CO)C(=O)c2cc(NS(C)(=O)=O)ccc2O[C@H]1CN(C)C(=O)NC1CCCCC1	inactive
C[C@@H]1CN([C@H](C)CO)C(=O)c2cccc(NS(C)(=O)=O)c2O[C@@H]1CN(C)S(=O)(=O)c1ccc(F)cc1	inactive
Cc1ccc(S(=O)(=O)Nc2ccc3c(c2)C(=O)N(C)[C@H]2CC[C@@H](CC(=O)NCCc4ccncc4)O[C@H]2CO3)cc1	inactive
CC=C(C(=CC)c1ccc(O)cc1)c1ccc(O)cc1	active
Cn1cc(S(=O)(=O)N2CCN(c3ccc(F)cc3)CC2)c(=O)n(C)c1=O	inactive
CC1(C)S[C@@H]2[C@H](NC(=O)[C@H](N)c3ccccc3)C(=O)N2[C@H]1C(=O)OCOC(=O)[C@@H]1N2C(=O)C[C@H]2S(=O)(=O)C1(C)C	active
COc1cccc(S(=O)(=O)N(C)C[C@H]2OCc3cn(nn3)CCCC(=O)N([C@H](C)CO)C[C@@H]2C)c1	inactive
O=C(C[C@@H]1CC[C@@H]2[C@H](COC[C@H](O)CN2C(=O)Nc2ccc(Cl)c(Cl)c2)O1)NCc1ccc(Cl)c(Cl)c1	inactive
Clc1ccc(COC(Cn2ccnc2)c2ccc(Cl)cc2Cl)cc1.O=[N+]([O-])O (configuration not stated)	inactive
CCCCc1nn(-c2ccccc2C(F)(F)F)c(=O)n1Cc1ccc(-c2ccccc2S(=O)(=O)NC(=O)c2sccc2C)cc1	active
O=C(NO)c1ccc(C(=O)N/N=C/[C@H](O)[C@@H](O)[C@H](O)CO)cc1	inactive
CC1CCC(C(C)C)C(=O)C1 (configuration not stated)	inactive
COc1ccc(NC(=O)Nc2ccc3c(c2)C(=O)N([C@@H](C)CO)C[C@@H](C)[C@@H](CN(C)Cc2ccc(C(F)(F)F)cc2)O3)cc1	inactive
CN(C)C1C(O)=C(C(N)=O)C(=O)C2(O)C(O)=C3C(=O)c4c(O)ccc(Cl)c4C(C)(O)C3CC12.Cl (configuration not stated)	inactive
Cc1cc(C(=O)c2cc3cc(Cl)ccc3o2)ccc1Cl	inactive
CC(C)(ON=C(C(=O)NC1C(=O)N2C(C(=O)[O-])=C(C[n+]3ccccc3)CSC12)c1csc(N)n1)C(=O)O (configuration not stated)	inactive
Clc1ccc(CON=C(Cn2ccnc2)c2ccc(Cl)cc2Cl)c(Cl)c1.O=[N+]([O-])O	active
Cc1noc(C)c1NC(=O)Nc1ccc2c(c1)C(=O)N([C@@H](C)CO)C[C@@H](C)[C@@H](CN(C)C(=O)Nc1ccc(C(F)(F)F)cc1)O2	active
C[C@@H]1CN([C@H](C)CO)S(=O)(=O)c2ccc(C#CCN(C)C)cc2O[C@H]1CN(C)Cc1ccc2c(c1)OCO2	inactive
C[C@H]1CN([C@@H](C)CO)C(=O)c2cc(C#CCN(C)C)cnc2O[C@@H]1CN(C)C(=O)Nc1cccc(F)c1	inactive
C[C@@H]1CN([C@H](C)CO)C(=O)c2cccc(NC(=O)Nc3cccc4ccccc34)c2O[C@@H]1CN(C)C(=O)Nc1ccc2c(c1)OCO2	inactive
C[C@@H]1CN([C@H](C)CO)C(=O)Cc2cc(NS(=O)(=O)c3cn(C)cn3)ccc2O[C@H]1CN(C)CC1CCCCC1	inactive
O=C(C[C@H]1CC[C@@H]2[C@H](COC[C@H](O)CN2C(=O)Nc2ccc(Cl)c(Cl)c2)O1)NCc1ccncc1	inactive
C=C[C@H]1CCC=C2C(=O)CCC[C@@H]21	inactive
